High-throughput results as filed in PubChem BioAssay.
A selection: hits, their analogues and other compounds. The true share with any hit is near 10%.
HP1b binding inh: blocks HP1-beta chromodomain binding to methylated histone tails. P83916. AlphaScreen HP1-beta / biotin-H3K9me3 peptide binding. Potency, µM (top dose mostly 114 µM), actives largely listed as inhibitors. hit rate 0.56% among 390,000. AID 540317; further: nearly all actives have a fitted effect of over 70% in size
Target sequence (P83916 whole entry, looked up): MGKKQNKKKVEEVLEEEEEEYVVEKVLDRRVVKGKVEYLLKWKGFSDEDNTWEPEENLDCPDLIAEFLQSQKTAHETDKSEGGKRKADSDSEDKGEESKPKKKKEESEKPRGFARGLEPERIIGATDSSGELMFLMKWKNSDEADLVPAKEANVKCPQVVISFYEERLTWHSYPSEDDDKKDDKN
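HP1-beta protein (50 nM final) preincubated 30 min at room temperature with biotinylated H3(1-18)K9me3 peptide (50 nM) in PBS pH 7.4, 0.01% Tween-20, then compound added for 30 min. AlphaScreen streptavidin donor/nickel chelate acceptor beads (10 ug/mL final), 30 min dark, luminescence read.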
G9a block: blocks human histone lysine methyltransferase G9a; Q96KQ7; Potency, µM (titrated, usually from 102 µM), actives largely listed as inhibitors; AID 504332; hit rate 8.8% among 350,000; G9a H3K9 monomethylation, AlphaScreen, 2 h; further: nearly all actives have a fitted effect of over 75% in size
Target sequence (Q96KQ7 913-1193 limits assumed): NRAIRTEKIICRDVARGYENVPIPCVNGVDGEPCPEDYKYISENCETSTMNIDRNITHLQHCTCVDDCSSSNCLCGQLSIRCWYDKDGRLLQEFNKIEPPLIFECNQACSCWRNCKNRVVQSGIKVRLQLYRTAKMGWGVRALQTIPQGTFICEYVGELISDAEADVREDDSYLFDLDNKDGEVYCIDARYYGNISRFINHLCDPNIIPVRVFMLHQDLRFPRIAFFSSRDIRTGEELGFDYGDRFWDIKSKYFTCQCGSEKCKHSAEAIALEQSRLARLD
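Quantitative HTS format: methyltransferase activity on a biotin-tagged H3K9 peptide is measured by AlphaScreen, using a rabbit anti-monomethyl-H3K9 antibody with streptavidin donor and anti-IgG acceptor beads. Final levels are 20 nM enzyme, 500 nM peptide, 20 uM SAM; 2 h RT.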
GLS inh: inhibitors of human glutaminase (GLS). Potency, µM (titrated, usually from 45.5 µM), actives largely listed as inhibitors. AID 624170. GLS enzymatic activity, qHTS titration. hit rate 0.21% among 410,000. O94925
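Compounds were pin-transferred onto hKGA, after which L-glutamine (1 mM solution) and a detection mix of glutamate oxidase, HRP and Amplex Red were added. Initial and 30 min RT fluorescence reads were collected.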
BAZ2B inh: inhibitors of human BAZ2B bromodomain | AlphaScreen BAZ2B-H3K14Ac peptide displacement | Potency, µM (titrated, usually from 114 µM), hits mostly inhibitors | hit rate 4.4% among 360,000 | AID 504333; further: nearly all actives have a fitted effect of over 60% in size
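BAZ2B (50 nM) with biotin-H3(5-23)K14Ac peptide (50 nM) in PBS pH 7.4, 0.01% Tween-20, preformed 30 min, then compound 30 min at room temperature; top concentration 110uM. AlphaScreen streptavidin donor/nickel chelate acceptor beads (10 ug/mL final), 20 min dark, signal read.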
JMJD2A Tudor: blocks the human JMJD2A Tudor domain. AID 504339. O75164. Potency, µM (highest dose often 114 µM), hits mostly inhibitors. hit rate 4.4% among 390,000. AlphaScreen JMJD2A-Tudor / H3K4me3 peptide binding; further: nearly all actives have a fitted effect of over 50% in size
Of the large screens only hits and unclear results are named; the others gave an inactive call; ! = not active in a repeat. The call rests on the fitted dose curve; in most records, active means well fitted curve in the direction sought with a large enough effect; inconclusive means small, poorly fitted or top-dose-only effect, or another doubt; inactive means no such curve, though single readings can be large; an effect the other way counts as inactive or inconclusive.

CCc1ccc(N2C(=O)NC(=O)/C(=C/c3ccsc3)C2=O)cc1	G9a block 40µM (no result: HP1b binding inh, GLS inh, JMJD2A Tudor)
O=c1c2ccccc2nc(-c2ccc([N+](=O)[O-])cc2)n1-c1ccccc1	none
CCOc1ccc(NCc2cccn2-c2nnc(N3CCC(C(=O)NCC(C)c4ccccc4)CC3)s2)cc1 (centres undefined)	G9a block inconclusive, JMJD2A Tudor inconclusive
CC[C@@]1(C(=O)OC)N[C@H](CN(C)C(=O)Nc2ccc(F)cc2)[C@@H]2C(=O)N(Cc3ccccc3)C(=O)[C@@H]21	none (no result: G9a block, BAZ2B inh)
CCOP(=O)(OCC)/C(C#N)=C/c1cc(OC)ccc1OC	none
CN(c1ccccc1)S(=O)(=O)c1ccc2ccccc2c1	none
CCOC(OCC)P(=O)(O)CCCN	none (no result: HP1b binding inh, GLS inh, BAZ2B inh, JMJD2A Tudor)
CCOC(=O)c1ccc(-n2c(N)c(C(=O)NCC3CCCO3)sc2=S)cc1 (centres undefined)	HP1b binding inh 14µM, G9a block 10µM, BAZ2B inh inconclusive, JMJD2A Tudor inconclusive
CC(=O)N[C@@H]1CCSC1=O	none (no result: HP1b binding inh, BAZ2B inh, JMJD2A Tudor)
Cc1[nH]c2ccc(OCc3ccccc3)cc2c1CCN	HP1b binding inh inconclusive, G9a block 50.1µM, BAZ2B inh inconclusive, JMJD2A Tudor inconclusive
Cn1c(O)c(/C=N/NC(=O)c2ccncc2)c(=O)[nH]c1=S	JMJD2A Tudor 79µM (no result: G9a block)
COc1ccc(OC)c(N2C(=O)NC(=O)/C(=C/c3ccc([N+](=O)[O-])s3)C2=O)c1	HP1b binding inh 32µM, G9a block 11µM, BAZ2B inh 40µM, JMJD2A Tudor 28µM
Cc1cc(OC(C)C(=O)NCc2cccnc2)c2c3c(c(=O)oc2c1)CCC3 (centres undefined)	JMJD2A Tudor 89.1µM
COc1cc2c(cc1OC)[C@@]13CCN4CC5=CCOC6CC(=O)N2C1[C@H]6[C@@H]5C[C@@H]43 (some centres undefined)	none (no result: HP1b binding inh, BAZ2B inh, JMJD2A Tudor)
Cc1ccc2c(C)c3ccc4ccccc4c3c[n+]2c1	none (no result: G9a block, BAZ2B inh)
Cc1ccc(-c2nc(CN3C(=O)CN=C(c4ccccc4Cl)c4cc(Cl)ccc43)c(C)o2)cc1	none
O=C(NCc1ccc(Cl)cc1)C1CCCN(C(=O)c2cnn(-c3ccc(F)cc3)c2-n2cccc2)C1 (centres undefined)	G9a block inconclusive
COc1cc(/C=C/c2nc3ccccc3c(=O)n2-c2ccc(O)cc2)ccc1O	BAZ2B inh inconclusive, JMJD2A Tudor inconclusive
O=C1NC(=O)N(c2ccccc2)C(=O)/C1=C/C=C/c1ccco1	G9a block 35µM
Nc1nc(O)c(-c2ccccc2)o1	none (no result: HP1b binding inh, BAZ2B inh, JMJD2A Tudor)
Nc1nc2ccc(Cl)cc2c2nc(-c3ccco3)nn12	G9a block 2.5µM! (no result: HP1b binding inh, GLS inh, JMJD2A Tudor)
COc1ccc(OC)c(N2C(=O)/C(=C/c3ccco3)C(=O)NC2=S)c1	HP1b binding inh 3.2µM, G9a block 1.8µM, BAZ2B inh 1.4µM, JMJD2A Tudor 1.6µM
CC12CCC3C4CCC(=O)C(O)=C4CCC3C1CCC2OC(=O)CCC1CCCC1 (centres undefined)	none (no result: HP1b binding inh, BAZ2B inh, JMJD2A Tudor)
O=C(c1cc2ccccn2n1)N1CCN(Cc2ccccc2)CC1	G9a block inconclusive
O=C1NC(=O)C(=Cc2ccco2)C(=O)N1	GLS inh 11µM, JMJD2A Tudor 45µM (no result: G9a block, BAZ2B inh)
NCC1OC(O[C@@H]2[C@H](O)[C@@H](OC3C(O)C(N)CC(N)C3OC3OC(CO)C(O)C(O)C3N)O[C@@H]2CO)C(N)C(O)C1O (some centres undefined)	none (no result: HP1b binding inh, GLS inh, BAZ2B inh, JMJD2A Tudor)
CCn1c(-c2nn(-c3ccccc3)ccc2=O)n[nH]c1=S	BAZ2B inh inconclusive, JMJD2A Tudor inconclusive
Fc1ccc(CCNCc2ccccc2Cl)cc1	none
Cc1nn(CCc2n[nH]c(=S)n2-c2cccc(Cl)c2)c(C)c1[N+](=O)[O-]	G9a block 1.12µM, JMJD2A Tudor 44.7µM
CC1(C)C2CC=C(CN3CCC(O)CC3)C1C2 (centres undefined)	G9a block inconclusive, BAZ2B inh inconclusive, JMJD2A Tudor 3.5µM
CC1=C2CCC3C4CCC(=O)[C@@]4(C)CCC3[C@]2(C)CCC1=O (some centres undefined)	none (no result: HP1b binding inh, GLS inh, BAZ2B inh, JMJD2A Tudor)
Cc1oc(-c2cccc(Cl)c2)nc1CN1CCC(C(=O)NCCCN2CCN(c3cccc(Cl)c3)CC2)CC1	G9a block inconclusive, BAZ2B inh 28.2µM, JMJD2A Tudor 31.6µM
c1ccc(N2CCC3(CCNCC3)CC2)nc1	none (no result: HP1b binding inh, GLS inh, BAZ2B inh, JMJD2A Tudor)
CCCCNC(=O)Oc1cc(CCl)on1	G9a block inconclusive (no result: HP1b binding inh, GLS inh, JMJD2A Tudor)
CSc1ncc(Cl)c(C(=O)O)n1 (tested in a mixture with another compound)	BAZ2B inh inconclusive, JMJD2A Tudor 79.4µM (no result: G9a block)
O=c1c2ccccc2nc(-c2ccco2)n1-c1ccccc1	G9a block inconclusive
Cc1nc(C)c(C(=O)NN=Cc2ccc(N(CCCl)CCCl)cc2)s1	none (no result: G9a block, BAZ2B inh)
CN1CCN(c2ccc(/C=C3\C(=O)NC(=S)N(c4cccc(Br)c4)C3=O)o2)CC1	HP1b binding inh inconclusive, G9a block inconclusive, GLS inh 11µM, BAZ2B inh 40µM, JMJD2A Tudor inconclusive
O=C1NC(=O)C(=Cc2ccc(Sc3ccccc3)o2)C(=O)N1	GLS inh inconclusive, BAZ2B inh inconclusive, JMJD2A Tudor inconclusive
O=C(O)CP(=O)(O)c1ccc(Cl)cc1	G9a block 50µM, JMJD2A Tudor 40µM
O=C(O)C1C2c3ccccc3C(=O)C1(C(=O)O)c1ccccc12 (centres undefined)	none (no result: G9a block, BAZ2B inh)
C[C@H]1COC2=C1C(=O)C(=O)c1c2ccc2c1CCCC2(C)C	HP1b binding inh inconclusive, BAZ2B inh 14µM, JMJD2A Tudor 32µM
O=C1NC(=O)N(c2ccc3c(c2)OCO3)C(=O)/C1=C/c1ccsc1	G9a block inconclusive
COc1cc(OC)c2c(c1)OC(c1ccc(OC)c(OC)c1)C(O)C2 (centres undefined)	none (no result: HP1b binding inh, GLS inh, BAZ2B inh, JMJD2A Tudor)
O=C1NC(=O)C(=Cc2c(Cl)cccc2Cl)C(=O)N1	none (no result: G9a block, BAZ2B inh)
O=C(Cc1coc2cc3c(cc12)CCC3)OCC(=O)N1CCCC1=O	BAZ2B inh inconclusive
CCC(=O)N1N=C(c2c(O)n(C)c(=O)n(C)c2=O)CC1c1ccccc1 (centres undefined)	G9a block 25.1µM
CC1COC2=C1C(=O)C(=O)c1c2ccc2c1CCCC2(C)C (centres undefined)	G9a block 7.1µM (no result: HP1b binding inh, GLS inh, BAZ2B inh, JMJD2A Tudor)
O=C1CC(=O)N(Cc2ccccc2)C(=S)N1	G9a block 79.4µM
CCCCn1c(-c2nn(C)cc2Cl)n[nH]c1=S	G9a block 12.6µM, JMJD2A Tudor 7.94µM
Oc1cccc2cccnc12	GLS inh inconclusive, BAZ2B inh 10µM, JMJD2A Tudor inconclusive
Oc1c(Cl)cccc1Cc1cc(Cl)cc(Cl)c1O	HP1b binding inh inconclusive, JMJD2A Tudor inconclusive (no result: G9a block, BAZ2B inh)
CCC(c1nnnn1-c1ccc(OC)cc1)N1CCC2(CC1)C(=O)NCN2c1ccccc1 (centres undefined)	none (no result: HP1b binding inh, G9a block, BAZ2B inh, JMJD2A Tudor)
Cc1cccc(N=Nc2ccc(N(C)C)cc2)c1	HP1b binding inh 11.2µM, G9a block 8.91µM, BAZ2B inh 7.08µM, JMJD2A Tudor 14.1µM
CC(C)NC(=O)C(C)N1CCN(S(=O)(=O)c2ccc3ccccc3c2)CC1 (centres undefined)	HP1b binding inh 40µM, G9a block 25µM, BAZ2B inh 56µM, JMJD2A Tudor 3.2µM
Cc1cc(N2CCCCC2)ccc1C=C1C(=O)N(C)C(=S)N(C)C1=O	HP1b binding inh inconclusive, G9a block 16µM, BAZ2B inh 35µM, JMJD2A Tudor inconclusive
